From PubChem BioAssay (NCI) come the findings set out here.

This is part of a sample that, as a whole, favours compounds with a hit. Of some 79,000 tested, about 15% had one in any assay. A number with no mark means an inactive call. No stated cut-off is given here; in the data, active means growth inhibition above about 70%; inactive means the rest.

The assay can be described thus: NCI Yeast Anticancer Drug Screen. Data for the rad50 strain (AID 155).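 Further: 0% = growth of vehicle-only cultures of the same strain.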 Particulars: S. cerevisiae rad50 strain growth inhibition; at 50.0 µM; hits give high values. Summed up: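 Genetically altered yeast (DNA repair pathway); compound treatment; growth inhibition vs vehicle ctrl.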
Regarding `CC1CC(C)(C)OC(c2ccc(Cl)cc2)O1` (stereo not given), the growth inhibition was 9.35%.
`Cc1nc(N)sc1C(=O)/C=C\c1ccc2c(c1)OCO2`: the growth inhibition is 21.4%.
In the case of `N#CCCC(=O)c1ccc[nH]1`, the growth inhibition is 6.6%.
With `COc1cc(-c2ccc(N=Nc3ccc(N)nc3N)c(OC)c2)ccc1N=Nc1ccc(N)nc1N`, the growth inhibition is 6.9%.
In the case of `CCC(CC)C(=O)NC(=O)NC` it was -4.85%.
For the compound `CCO/C=N/c1oc(-c2ccccc2)nc1C#N`, the growth inhibition was 4.6%.
`O=[N+]([O-])c1ccc2nc(Cl)cnc2c1`: the growth inhibition is 25.2%.
As for `NC(=O)C(N)C(N)=NCc1ccccc1` (stereo not given), the growth inhibition is 10%.
Consider `COC1=CC(=O)N(C(=O)C2CSC(C(CO)NC(=O)c3csc(/C=N/O)n3)=N2)C1` (stereo not given), for which the growth inhibition was 1.85%.
Regarding `O=C(C1CC=CCC1C(=O)N1CCCCC1)N1CCCCC1` (stereo not given), the growth inhibition is 11.1%.
As for `COc1cc(C)c2c(c1)C=C[C@@H]1[C@@H]2CC[C@]2(C)C(=O)CC[C@@H]12`, the growth inhibition is -10.1%.
In the case of `CCOC(=O)C1=C(N)n2c(s/c(=C/c3ccc(N(C)C)cc3)c2=O)=C(C(=O)OCC)C1c1ccc(N(C)C)cc1` (stereo not given) it was -7.3%; in that of `CC(=O)OCC1OC(Sc2nc3ncnc(N)c3[nH]2)C(OC(C)=O)C(OC(C)=O)C1OC(C)=O` (stereo not given), -0.55%; in that of `COc1ccccc1/C=C/C(=O)c1sc(-c2cccnc2)nc1C`, 38.5%.
Turning to `c1ccc2c(c1)n1nnnc1c1nnnn21`, the growth inhibition is 34.6%.
Take `CCCCOB(OCCCC)OCCCC`: the growth inhibition was 6.1%.
In the case of `Cc1ccc(-c2ccc(C)cc2)cc1` it was -31.2%; in that of `O=C(NC(O)(C(F)(F)F)C(F)(F)F)c1ccccc1`, -5.35%; in that of `COC(=O)CCCC(NC(=O)c1ccc([N+](=O)[O-])cc1)C(=O)OC` (stereo not given), 19.1%.
Under `N#Cc1cnc(SCC(=O)O)nc1N` stands -27.2%; under `Nc1ncnc2c1ncn2-c1ccccc1Cl`, 4.6%.
Consider `CN(C)CCCNc1cc[n+](C)c2cccc([N+](=O)[O-])c12`, for which the growth inhibition was 27.1%.
On to `O=C(O)c1ccc([N+](=O)[O-])cc1OCc1ccccc1`, for which the growth inhibition was 13.4%.
With `NC(=O)CCC(NS(=O)(=O)c1ccc(NC(=O)c2ccccc2)cc1)C(=O)O` (stereo not given), the growth inhibition is 4%.
For `COc1ccc(NC(=O)CCC(=O)CC(=O)c2ccc(C)cc2)cc1`, the growth inhibition is -18.6%.
Under `COc1cc(C(=O)Nc2c3ccccc3nc3ccccc23)cc(OC)c1OC` stands -19.9%.
For the compound `NNc1nc2ccccc2[nH]1`, the growth inhibition is 16.6%.
Take `CCOC(=N)CC(=O)Nc1ccccc1CC`: the growth inhibition was 17.8%.
Regarding `CCOC(=O)C(C)C(=O)NCc1ccccc1` (stereo not given), the growth inhibition was -4.55%.
Consider `O=C(Nc1cccc2ccccc12)OCC1CC1`, for which the growth inhibition was -4%.
With `O=C=Nc1ccc(Cc2ccc(N=C=O)cc2)cc1` (tested in a mixture with another compound), the growth inhibition was -6.55%.
In the case of `Cc1cccc(NC(=O)NC(O)C(Cl)(Cl)Cl)c1` (stereo not given) it was 1.65%.
In the case of `Brc1ccc(Br)nc1` it was -7.6%; in that of `CCCCCCCCCCCCc1c2ccccc2cc2ccccc12`, 3.55%; in that of `CCN(CC)c1ccccc1S(=O)(=O)O`, -5.45%.
Take `c1cc2nc(c1)CSCCCCCCCCSC2`: the growth inhibition is -3.25%.
Under `CC=C/C=C/[C@@H]1O[C@](O)([C@H](CC)C(=O)NC/C=C/C=C(\C)[C@@H](OC)[C@@H](C)[C@@H]2O[C@H](/C=C/C=C/C=C(\C)C(=O)c3c(O)cc[nH]c3=O)[C@H](O)[C@@H]2O)[C@H](O)[C@H](O)C1(C)C` stands 35.2%; under `CC(=O)c1ccco1`, 17.8%.
As to `N#CCCC(CCC#N)(CCC(CCC#N)(CCC#N)[N+](=O)[O-])[N+](=O)[O-]`, the growth inhibition is -4.05%.
For `O=C1NC(c2cccc3ccccc23)Nc2ccccc21` (stereo not given), the growth inhibition was 3.05%.
